SMILES strings stand for the structures. Records with an inconclusive call do not appear. Calls of active or inactive are those of the source. Calls come from the whole dose curve; as a rule, active = well fitted inhibition curve with a large enough effect; inconclusive = small, poorly fitted or top-dose-only effect; inactive = no such curve, though single readings can be large or run the other way.

Drawing on PubChem BioAssay (NCATS), this text covers outcome for 14 compounds.

This test deals with Glutaminase kidney isoform, mitochondrial (Homo sapiens) (UniProt O94925). The test is described as follows: qHTS for Inhibitors of Glutaminase (GLS): LOPAC Validation (AID 624146).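 Note: glutamate product detected by oxidase and peroxidase coupled Amplex red fluorescence gain; nearly all actives have a fitted effect of over 60% in size.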 Particulars: glutaminase enzyme activity inhibition; series mostly up to 46.1 µM. An excerpt: Glutaminase (GLS) catalyzes the hydrolysis of glutamine into glutamate and ammonia. It plays a critical role in glutaminolysis, which is an important energy source for proliferating cells. It was shown that c-Myc, an oncogenic transcription factor known to regulate microRNAs and to stimulate cell proliferation, increases glutamine metabolism by stimulating the expression of GLS via direct suppression of miR23a and miR23b.
Glutaminase kidney isoform, mitochondrial (Homo sapiens), sequence (O94925 whole entry, looked up, canonical isoform): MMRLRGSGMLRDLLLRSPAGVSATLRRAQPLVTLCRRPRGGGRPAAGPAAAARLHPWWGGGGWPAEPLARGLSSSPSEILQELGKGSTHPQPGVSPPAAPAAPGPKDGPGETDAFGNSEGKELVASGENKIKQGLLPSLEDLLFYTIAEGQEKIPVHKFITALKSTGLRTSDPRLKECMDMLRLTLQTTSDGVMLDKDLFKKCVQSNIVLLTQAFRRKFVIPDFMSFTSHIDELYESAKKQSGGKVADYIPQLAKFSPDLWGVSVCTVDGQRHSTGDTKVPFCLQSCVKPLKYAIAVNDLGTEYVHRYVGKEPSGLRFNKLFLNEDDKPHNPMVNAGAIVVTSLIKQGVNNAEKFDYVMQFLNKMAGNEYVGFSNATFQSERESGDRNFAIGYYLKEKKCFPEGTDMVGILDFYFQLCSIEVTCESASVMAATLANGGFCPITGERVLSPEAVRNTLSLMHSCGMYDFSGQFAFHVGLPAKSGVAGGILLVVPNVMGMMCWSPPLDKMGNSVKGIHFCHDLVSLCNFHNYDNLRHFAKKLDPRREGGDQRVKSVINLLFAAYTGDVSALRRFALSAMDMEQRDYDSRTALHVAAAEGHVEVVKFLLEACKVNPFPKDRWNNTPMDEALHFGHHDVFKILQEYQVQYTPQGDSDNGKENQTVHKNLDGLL
GLS is also thought to play a pathogenic role on HAD using a human HIV-1 infected macrophage system. […] GLS inhibition limits glutamate release and provides neuroprotection against HIV-1 infected macrophages.
The overall goal of this project is to identify small molecule inhibitors of GLS through quantitative high throughput screening (qHTS) of the MLSMR. A validated potent and selective inhibitor can be used as a tool molecule to further study the pharmacology of its target as well as explore its potential therapeutic application in cancer and inflammatory neurological disorders, such as HIV1-associated dementia (HAD) and multiple sclerosis.
NIH Chemical Genomics Center [NCGC]
NIH Molecular Libraries Probe Centers Network [MLPCN]
Assay Submitter (PI): Barbara S. Slusher, Johns Hopkins University
Three 3 uL of hKGA is dispensed into black well 1536-well plates in 45 mM KH2PO4 (pH 8.2), 0.02% Tween-20. Then 23 nL of compounds are added through pin tool transfer. To this, 1 uL of 1mM L-Glutamine and 1 uL of a solution of L-Glutamateoxidase, HRP, Amplex red are added. Plate is centrifuged for 25 sec before an initial fluorescence read is obtained on the ViewLux, after 30 min of RT incubation, the final read is taken on the ViewLux.
`Nc1nc(N)c2nc(CNc3ccc(C(=O)NC(CCC(=O)O)C(=O)O)cc3)cnc2n1` (centres undefined): the call was inactive.
Regarding `CC1CC2C3CCC4=CC(=O)C=C[C@]4(C)[C@@]3(F)[C@@H](O)C[C@]2(C)[C@@]1(O)C(=O)CO` (some centres undefined), the compound was called inactive.
On to `COc1cc2ncnc(Nc3cccc(Cl)c3)c2cc1OC`, for which the outcome was inactive.
Consider `CC(C)NCC(O)c1ccc(NS(C)(=O)=O)cc1` (centres undefined), for which the result was inactive.
`NC(=O)c1ccc2[nH]ccc2c1`: the call was inactive.
`Cc1ccc(S(=O)(=O)N[C@@H](Cc2ccccc2)C(=O)CCl)cc1`: the compound was classed as inactive.
Regarding `NC(=O)c1cccc(N)c1`, the compound was called inactive.
Then `CCCCS(=N)(=O)CCC(N)C(=O)O` (centres undefined), with “inactive”.
Regarding `CCN1CCCC1CNC(=O)c1cc(S(N)(=O)=O)ccc1OC` (centres undefined), the result was inactive.
With `CC(=O)[C@H]1CC[C@H]2[C@@H]3CCC4=CC(=O)CC[C@]4(C)[C@H]3CC[C@]12C`, the outcome was inactive.
In the case of `CCN(CC)CCn1c(=O)c(Cc2ccc(OC)cc2)nc2ccccc21`, the compound was classed as inactive.
For `COc1cc2nc(N3CCCN(C)CC3)nc(NC3CCN(Cc4ccccc4)CC3)c2cc1OC`, the result was inactive.
Consider `OCc1ccc(-c2nn(Cc3ccccc3)c3ccccc23)o1`, for which the compound was called inactive.
Regarding `O=C(O)C1CCCN(CCC=C(c2ccccc2)c2ccccc2)C1` (centres undefined), the call was inactive.
